Measurements reported in PubChem BioAssay AID463173 (ICCB-Longwood Screening Facility, Harvard Medical School, 2010).
The whole screen tested about 52,000 compounds, of which about 4,300 (8.3%) were called active. This is one part of a sample in which actives are shown more often than they occur. Cut-off read from the data, not from the text of the source: active = survival mostly below about 52% (no sharp cut-off); inactive = mostly above about 56%.

Tested on: DeltatarO mutant
Assay: S. aureus survival, RN4220 and DeltatarO strains – OD600, teichoic acid synthesis inhibitors, primary screen (AID 463173)
Conditions: S. aureus RN4220 wild type/DeltatarO growth, OD600, 18 h, stronger effect = lower value, screened at 18.75 µg/mL (by protocol)

SMILES	survival
Cc1ccc2[nH]c3c(=O)n(CC(=O)N(C)c4cc(Cl)ccc4C)ncc3c2c1	89% (inactive)
O=C(CC1N=C2c3ccccc3N=C(SCc3ccccc3Cl)N2C1=O)NCc1cccs1 (stereo unspecified)	66% (inactive)
COc1ccc(S(=O)(=O)N(CCc2ccccc2)CC(=O)Nc2cc(C)cc(C)c2)cc1OC	54% (inactive)
COC(=O)c1ccc(CSc2nc3ccncc3n2Cc2ccc(F)cc2)cc1	93% (inactive)
CC(C)c1n[nH]c(=S)n1C	84% (inactive)
Cc1cccc(-c2c3c(nc4ncnn24)-c2ccccc2C3=O)c1	74% (inactive)
CCCCC(=O)Nc1cccc(OCc2cc(=O)n3ccccc3n2)c1	87% (inactive)
Cc1cc(Oc2c(C(F)(F)F)oc3c(CN4CCC(C)CC4)c(O)ccc3c2=O)cc(C)c1Cl	70% (inactive)
CN(C(=O)c1cc(-c2ccccc2)on1)C1CCCCC1	91% (inactive)
O=C1CC(C(=O)NCc2ccco2)C2(CCCCC2)O1 (stereo unspecified)	85% (inactive)
COc1ccc(NC(=O)CCn2nc(-c3ccc(Cl)cc3)c3ccccc3c2=O)cc1	76% (inactive)
Cc1c(Cl)cccc1NC(=O)c1ccc2c(c1)CCCN2S(C)(=O)=O	70% (inactive)
Cc1cccc(OCC(=O)NCCc2nc3ccccc3[nH]2)c1C	79% (inactive)
CN(c1ccccc1)S(=O)(=O)c1nnc(NC(=O)c2cccs2)s1	43% (inactive)
O=C(NCc1ccc(Cl)cc1)c1cnc2sc(N3CCOCC3)nn2c1=O	52% (active)
Cc1ccc(Cn2c(-c3ccccc3)nc3ccccc32)cc1	-2% (active)
CCN(c1ccccc1)c1ncnc2c1cnn2-c1ccc(C)cc1C	55% (inactive)
C=Cc1ccc(COc2ccc3oc(-c4ccccc4)c(C(=O)OCC)c3c2)cc1	45% (active)
CCOC(=O)c1sc(NC(=O)c2cc(-c3ccc(F)cc3)on2)c(C(=O)OCC)c1C	65% (inactive)
CCOc1ccc(-c2nc3c(c(CC)nn3-c3ccccc3)c3cc(OC)c(OC)cc23)cc1	78% (inactive)
Cc1ccc(S(=O)(=O)N2CCCc3cc(NS(=O)(=O)c4cccc(Cl)c4)ccc32)cc1	68% (inactive)
Clc1ccccc1CNc1nc2ccccc2c2nc(-c3cccnc3)nn12	86% (inactive)
COc1cccc(C(c2sc3nc(-c4ccco4)nn3c2O)N2CCN(C)CC2)c1 (stereo unspecified)	88% (inactive)
CCN(C(=O)c1cccs1)c1nnc(-c2cccc(C)c2)s1	93% (inactive)
Cc1cccn2c(=O)cc(COc3ccc(NC(=O)COc4ccc(F)cc4)cc3)nc12	89% (inactive)
CCN(C(=O)CCc1nc(-c2ccc(C)cc2)no1)c1cccc(C(F)(F)F)c1	-5% (active)

SMILES	survival
COc1ccc(S(=O)(=O)Nc2cccc(-c3ccc(N4CCCCCC4)nn3)c2)c(OC)c1	74% (inactive)
O=S(=O)(Nc1ccc(Br)cc1)c1ccc2nc(-c3ccccc3)[nH]c2c1	-1% (active)
CC(C)CCn1nnnc1CN1CCN(Cc2ccc3c(c2)OCO3)CC1	69% (inactive)
CCCCc1c(C)nc2c(-c3ccc(OC)cc3)c(C)[nH]n2c1=O	7% (active)
COc1cc(OC)c(NC(=O)COc2ccccc2-c2nnc(-c3ccccc3)o2)cc1Cl	95% (inactive)
CC1=CCC2(CO)COC(c3ccccc3O)C1C2 (stereo unspecified)	90% (inactive)
CCCN1C(C(=O)c2ccccc2)=C(OC(=O)COc2ccc(C)cc2)c2ccccc2S1(=O)=O	19% (active)
Cc1cccc(NC(=O)C2CCC(CNS(=O)(=O)c3ccc(Br)s3)CC2)c1 (stereo unspecified)	52% (active)
O=C(CCn1c(=O)c2cccn2c2ccc(F)cc21)NCCc1ccc(Cl)cc1	50% (inactive)
COc1ccccc1CNC(=O)CCC1N=C2c3ccccc3N=C(SCC(=O)NCCc3ccc(OC)c(OC)c3)N2C1=O (stereo unspecified)	92% (inactive)
Cc1ccc(C)c(Cn2c(=O)n(CCCC(=O)NCc3ccc4c(c3)OCO4)c(=O)c3sccc32)c1	74% (inactive)
CCCCCC1CC(CC(=O)Nc2nncs2)C(=O)O1 (stereo unspecified)	110% (inactive)
Cc1ccc(N2CCN(C(=O)c3cnn(-c4ccc(F)cc4F)c3C3CCN(C(=O)OC(C)(C)C)CC3)CC2)c(C)c1	91% (inactive)
Cc1ccc2nc(-c3ccncc3)c(Nc3ccc(C(C)C)cc3)n2c1	75% (inactive)
O=C(NCCC1=CCCCC1)c1ccc2c(c1)sc1nc(-c3ccc(F)cc3)cn12	63% (inactive)
CC(=O)N1CCCc2cc(S(=O)(=O)N3CCCC(C(=O)NCc4ccccc4Cl)C3)ccc21 (stereo unspecified)	95% (inactive)
CCOc1ccccc1NC(=O)N1CCCC(c2nc3c(nnn3Cc3ccc(C)cc3)c(=O)[nH]2)C1 (stereo unspecified)	82% (inactive)
CCOC(=O)c1ccc(NC2=CC(c3ccc(F)cc3)N(c3ccc(C(=O)OCC)cc3)C2=O)cc1 (stereo unspecified)	66% (inactive)
Cc1cccc(-c2nnn3c2nc(NCc2ccccc2)c2ccccc23)c1	97% (inactive)
Cc1c(CNC2CCCCCC2)c(C(=O)O)c(C)n1Cc1ccc(F)cc1Cl	80% (inactive)
CCc1ccc(NC(=O)c2ccc3oc(=O)n(Cc4ccccc4)c3c2)cc1	6% (active)
CN(Cc1ccccc1)c1ncnc2c1nnn2C	72% (inactive)
CCOC(=O)c1cnc2cc(Cl)c(OC)cc2c1Nc1ccc(Br)cc1C	102% (inactive)
CCCSc1nnc(NC(=O)Cc2coc3cc(C)ccc23)s1	85% (inactive)
Cc1cc(Nc2ccccc2C)c2cccc(C)c2n1	62% (inactive)
O=C(CC(c1cccs1)N1Cc2ccccc2C1=O)Nc1ccc(Cl)cc1 (stereo unspecified)	131% (inactive)

SMILES	survival
COc1ccc(N(CC(=O)NCc2ccc(F)cc2)S(=O)(=O)c2c(C)noc2C)cc1	82% (inactive)
CCOC(=O)c1cc(NC(=O)c2ccc(C)cc2)c(=O)n2c1oc1ccc(Cl)cc12	55% (inactive)
Cc1ccc(-n2nc3cc(C)c(NC(=O)c4ccc(-c5ccccc5)o4)cc3n2)cc1	46% (active)
Cc1cccc(NC(=O)c2c(NC(=O)c3ccccc3)sc3c2CCCC3)c1	61% (inactive)
CC(C)OCCCn1c(SCC(N)=O)nc2c(sc3ccccc32)c1=O	92% (inactive)
O=C(OCc1ccccc1F)c1ccc(-c2nnn(Cc3ccccc3)n2)cc1	122% (inactive)
COc1ccc(-c2nc3ccccc3s2)cc1NC(=O)COc1ccccc1C	142% (inactive)
COCCNC(=O)c1cc2n(n1)CCCN(Cc1ccc(C)cc1)C2=O	78% (inactive)
COc1ccc(N(CC(C)C)S(=O)(=O)c2nnc(NC(=O)c3ccco3)s2)cc1	41% (active)
CCOc1cccc(C(=O)Nc2c(C(=O)c3ccc(OC)cc3)oc3ccccc23)c1	28% (active)
CCOc1ccc(-n2c(=O)c3c(C)c(C)sc3n(CC(=O)N3CCC(C)CC3)c2=O)cc1	71% (inactive)
COc1ccc(N(C(=O)c2ccc(C(C)(C)C)cc2)S(=O)(=O)c2ccc(Cl)cc2)cc1	81% (inactive)
COc1ccc2nc(NC(=O)c3nc(S(=O)(=O)Cc4ccccc4F)ncc3Cl)sc2c1	61% (inactive)
CCCCNC(=O)CCC(=O)NNc1nc2ccccc2c2nc(-c3ccccc3)nn12	78% (inactive)
COc1ccc(C(=O)Oc2c(Sc3ccc(Cl)cc3)c(C)nn2C(C)(C)C)cc1OC	56% (inactive)
Cc1ccc(S(=O)(=O)N2CCCc3cc(NS(=O)(=O)c4ccc(C)c(C)c4)ccc32)cc1	67% (inactive)
CC1=C(c2ccc(C(C)C)cc2)S(=O)(=O)N=C1N1CCC(C(=O)NCc2ccco2)CC1	79% (inactive)
CCOC(=O)c1c(NC(=O)CCCOc2ccccc2C)sc2c1CCC(C)C2 (stereo unspecified)	16% (active)
CCOC(=O)c1c(-c2ccccc2)oc2ccc(NS(=O)(=O)c3ccccc3)cc12	35% (active)
O=C(Cn1c(-c2cccs2)cc2cc(F)ccc21)N1CCN(c2ccccc2)CC1	71% (inactive)
Cc1noc(C)c1S(=O)(=O)N(CC(=O)Nc1ccc(C(F)(F)F)cc1)c1ccc(C(C)C)cc1	55% (inactive)
COc1ccc(N2CC(NC(=O)CCCc3ccccc3)CC2=O)cc1 (stereo unspecified)	32% (active)
CCOCCCn1c(SCC(=O)NCCCOC)nc2c(sc3ccccc32)c1=O	126% (inactive)
O=C(Nc1cccc(F)c1F)C1CCN(c2ncccn2)CC1	62% (inactive)
CC(=O)c1ccc(NC(=O)CCn2nc(C)c(S(=O)(=O)N3CCC(C)CC3)c2C)cc1	-5% (active)
CCS(=O)(=O)c1ncc(N(Cc2ccccc2)Cc2ccco2)c(C(=O)Nc2ccc(C)c(C)c2)n1	52% (inactive)

SMILES	survival
CCc1cccc(C)c1NC(=O)Cn1ncc2c3ccccc3n(Cc3ccccc3)c2c1=O	86% (inactive)
CCS(=O)(=O)N1CC(=O)N(c2ccc(Cl)cc2)C(C)(C(=O)NC2CCCCCC2)C1 (stereo unspecified)	115% (inactive)
COc1cccc(CNCCSc2nnnn2C)c1OCc1ccccc1	79% (inactive)
COc1cccc(NC2=CC(c3ccc(C(C)C)cc3)N(c3cccc(OC)c3)C2=O)c1 (stereo unspecified)	73% (inactive)
COc1ccc(NC(=O)c2cc3c(=O)n(Cc4ccco4)ccc3nc2C)c(OC)c1	81% (inactive)
CN(C)CCCNC(=O)C(=O)NCC(c1ccc2c(c1)OCO2)N1CCOCC1 (stereo unspecified)	106% (inactive)
COc1cc2c(cc1OC)C(COc1ccc(C(C)C)cc1)N(C(=O)COc1ccccc1)CC2 (stereo unspecified)	101% (inactive)
COc1cccc(CN(C(=O)c2oc3ccc(Br)cc3c2C)C2CCS(=O)(=O)C2)c1 (stereo unspecified)	40% (active)
COc1ccc(/C=C/C(=O)Nc2nc(-c3cccs3)ns2)cc1OC	48% (inactive)
CCOc1ccc(CNC(=O)CCn2c(=O)c3cccn3c3ccc(F)cc32)cc1	45% (active)
CCc1ccc(NC(=O)C(=O)NCC(c2cccnc2)N2CCOCC2)cc1 (stereo unspecified)	89% (inactive)
Cc1ccccc1OCC(=O)Nc1ccc(S(=O)(=O)Nc2ncccn2)cc1	133% (inactive)
CCc1nnc(NC(=O)c2nc(SCc3ccc(F)cc3)ncc2Cl)s1	29% (active)
CCCCNC(=O)c1cnn2c(C)c(Cc3c(F)cccc3Cl)c(C)nc12	135% (inactive)
CCOc1ccccc1NC(=O)CN1C=NS(=O)(=O)c2ccccc21	72% (inactive)
COc1ccc(-c2nc(C)c(CCNC(=O)C(=O)Nc3ccccc3OC)s2)cc1	89% (inactive)
O=c1c(=O)n(-c2ccccc2)ccn1Cc1c(F)cccc1Cl	44% (active)
Cc1ccc(CNC(=O)C(NS(=O)(=O)c2cccs2)C(C)C)cc1 (stereo unspecified)	61% (inactive)
CC(Sc1oc(-c2cccs2)nc1S(=O)(=O)c1ccccc1)c1ccccc1 (stereo unspecified)	44% (active)
COC(=O)c1cccc(CN2C(=O)SC(Nc3ccc(Cl)cc3)C2=O)c1 (stereo unspecified)	42% (inactive)
COc1cc(NC(=O)CN(C)S(=O)(=O)c2ccc3c(c2)CCCC(=O)N3)cc(OC)c1OC	70% (inactive)
O=C(Nc1ccc2c(c1)N(C1CCCC1)C(=O)c1ccccc1S2)c1ccccc1	60% (inactive)
CCCC(=O)N(c1ccc2oc3c(c2c1)CCCC3)S(=O)(=O)c1ccc(CC)cc1	39% (active)
